Here are results for 40 compounds from PubChem BioAssay (EPA / NIEHS).

Inconclusive results are not listed. The source made the active and inactive calls. How the source made its calls: active means hit-call score of the fitted dose curve at least 0.9, where 1 is the maximum; inconclusive means response in the unintended direction; inactive means score below 0.9.

Read-out in the assay: ABC Transporter (ABCB1), ABCB1 (gene 5243)
The experiment in a line: CLD_ABCB1_6hr: CellzDirect (CLD) Gene Expression Assay for ABC Transporter (ABCB1) at 6 hours (AID 2283659).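 Further: hits raise ABCB1 transcript above the DMSO vehicle baseline.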 How it is done:
CLD_6hr is a cell-based, multiplexed-readout assay that uses hepatocyte, a human liver primary cell, with measurements taken at 6 hours after chemical dosing in a 96-well plate.CLD_ABCB1_6hr is one of 16 assay component(s) measured or calculated from the CLD_6hr assay. It is designed to make measurements of mRNA induction, a form of inducible reporter, as detected with chemiluminescence signals by Quantitative Nuclease Protection Assay (qNPA) technology.Data from the assay component CLD_ABCB1_6hr was analyzed at the endpoint, CLD_ABCB1_6hr, in the positive analysis fitting direction relative to DMSO as the negative control and baseline of activity. Using a type of inducible reporter, gain-of-signal activity can be used to understand changes in the reporter gene as they relate to the gene ABCB1. Furthermore, this assay endpoint can be referred to as a primary readout. To generalize the intended target to other relatable targets, this assay endpoint is annotated to the transporter intended target family, where subfamily is ABC transporter.
Human hepatocyte cultures were treated daily for two consecutive days with fresh dosing solutions containing appropriate concentrations of the 320 ToxCast chemicals (chemical identities were blinded to CellzDirect and other ToxCast collaborators), vehicle control (0.2% DMSO), and positive control inducers as summarized in Table 1. Due to the large number of treatment groups and chemicals examined, the ToxCast chemicals were divided into two groups (spanning two independent cultures of hepatocytes from separate donor preparations (Hu778: ToxCast plates 1 and 2; Hu776: ToxCast plates 3 and 4). Each preparation of human hepatocyte cultures was treated with respective vehicle control, medium only control, set of six positive controls/reference chemicals for the five hepatic receptor pathways, and a subset of eight of the ToxCast chemicals (indoxacarb, pyrithiobac-sodium, norflurazon, cyhalofop-butyl, methomyl, thiram, acetochlor, and propiconazole). These replicate data, coupled with internal replicates designed within the blinded ToxCast chemical library, provided additional data to evaluate interindividual differences between hepatocyte preparations and their potential impact on chemical profiles.Cell morphology and integrity were evaluated using phase-contrast microscopy as an indicator of hepatocyte cell health (Tyson & Green, 1987). Cultures for each treatment group (i.e., media, vehicle [0.2% DMSO], positive control inducers [multiple concentrations], and the ToxCast chemicals [multiple concentrations]) were observed and cell morphology was assessed relative to vehicle control cultures at each harvest time point (0, 6, 24, or 48 h). […] Images were evaluated at the conclusion of the study to assess changes in cell integrity and account for the effects of chemical exposure on uncharacteristic changes in concentration-dependent gene expression profiles. The results from these determinations of apparent cytotoxicity were annotated (yes/no) alongside the corresponding qNPA data for reference.At the conclusion of each treatment period, hepatocyte cultures (96-well) were washed with 1 volume of HBSS, lysed by addition of 25 ul ArrayPlate lysis buffer (HTG, Tucson, AZ), and 70 ul/well of Denaturation Oil, denatured by incubation at 95C for 10 min, and frozen at approximately -70C until analysis by nuclease protection assay (qNPA) (Roberts et al., 2007). For qNPA analysis, cell lysates were thawed at 50C for approximately 30 min, qNPA probes were added, and samples were incubated at 95C for 10 min to begin the detection process by denaturing the target RNA, dissociating the duplexes and secondary structure hybridization. At the conclusion of the hybridization period, S1 nuclease reagent was added to each sample to digest all nonprotected nucleotides at 50C for 60-90 min. […]
`O=[N+]([O-])/N=C1\NCCN1Cc1ccc(Cl)nc1`: the compound was called inactive. Consider `O=C(O)C(F)(F)C(F)(F)C(F)(F)C(F)(F)C(F)(F)C(F)(F)C(F)(F)F`, for which the call was inactive.

Consider `COP(=S)(OC)Oc1ccc([N+](=O)[O-])cc1`, for which the compound was called inactive. Regarding `OCCOc1ccccc1`, the call was inactive.

Regarding `CCC(C)(C)C(=O)OC1=C(c2ccc(Cl)cc2Cl)C(=O)OC12CCCCC2`, the compound was classed as inactive. Turning to `CC1(C)C(C=C(Cl)Cl)C1C(=O)OC(C#N)c1ccc(F)c(Oc2ccccc2)c1` (stereo not given), the compound was classed as inactive. Turning to `CCOCN(C(=O)CCl)c1c(C)cccc1CC`, the call was inactive.

As to `CC[C@H](C)[C@H]1O[C@]2(C=C[C@@H]1C)C[C@@H]1C[C@@H](C/C=C(\C)[C@@H](O[C@H]3C[C@H](OC)[C@@H](O[C@H]4C[C@H](OC)[C@@H](O)[C@H](C)O4)[C@H](C)O3)[C@@H](C)/C=C/C=C3\CO[C@@H]4[C@H](O)C(C)=C[C@@H](C(=O)O1)[C@]34O)O2` (tested in a mixture with another compound), the compound was classed as inactive. The same measure for `CCc1ccc(C(=O)NN(C(=O)c2cc(C)cc(C)c2)C(C)(C)C)cc1`: “inactive”; for `CN1CSC(=S)N(C)C1`: “inactive”. For `N#CN` the value was “inactive”. For `ClC1C(Cl)C(Cl)C(Cl)C(Cl)C1Cl` (stereo not given) the value was “inactive”; for `CC(C)(C)C(O)/C(=C\c1ccc(Cl)cc1Cl)n1cncn1` (stereo not given), “inactive”.

As for `O=S1OCC2C(CO1)C1(Cl)C(Cl)=C(Cl)C2(Cl)C1(Cl)Cl` (stereo not given), the call was inactive. The same measure for `C#CCN1C(=O)COc2cc(F)c(N3C(=O)C4=C(CCCC4)C3=O)cc21`: “inactive”; for `COC(=O)c1ccccc1S(=O)(=O)NC(=O)Nc1nc(C)nc(OC)n1`: “inactive”. The same measure for `O=[N+]([O-])c1c(Cl)c(Cl)c(Cl)c(Cl)c1Cl`: “inactive”; for `CCS(=O)(=O)c1cccnc1S(=O)(=O)NC(=O)Nc1nc(OC)cc(OC)n1`: “inactive”; for `CCC(C)(NC(=O)c1cc(Cl)c(C)c(Cl)c1)C(=O)CCl` (stereo not given): “inactive”. For `Cc1[nH]c(=O)n(C(C)(C)C)c(=O)c1Cl` the value was “inactive”.

Regarding `CCCN(CCC)c1c([N+](=O)[O-])cc(C(F)(F)F)cc1[N+](=O)[O-]`, the compound was classed as inactive.

With `O=C(O)COc1ccc(Cl)cc1Cl`, the result was inactive.

As to `Clc1ccccc1-c1nnc(-c2ccccc2Cl)nn1`, the compound was called inactive. As to `CCOc1nc(NC)nc(NC(=O)NS(=O)(=O)c2ccccc2C(=O)OC)n1`, the result was inactive. As for `CC(C)(C)C(O)C(Oc1ccc(Cl)cc1)n1cncn1` (stereo not given), the compound was called inactive.

`O=C1c2ccccc2C(=O)N1SC(Cl)(Cl)Cl`: the compound was classed as inactive. For `COC(=O)c1ccccc1CS(=O)(=O)NC(=O)Nc1nc(OC)cc(OC)n1` the value was “inactive”; for `Oc1ccc(Cl)cc1Cc1ccccc1`, “inactive”; for `CC(C)OC(=O)Nc1cccc(Cl)c1`, “inactive”. For `CNC(=O)/C=C(\C)OP(=O)(OC)OC` the value was “inactive”; for `CCN(CC)C(=O)SCc1ccc(Cl)cc1`, “inactive”. For the compound `COc1cc(OC)nc(NC(=O)NS(=O)(=O)c2cc(NC=O)ccc2C(=O)N(C)C)n1`, the compound was classed as inactive. For the compound `O=C(NC(=O)c1c(F)cccc1F)Nc1ccc(OC(F)(F)C(F)OC(F)(F)F)c(Cl)c1` (stereo not given), the compound was called inactive. For the compound `C[C@H]1[C@H](c2ccc(Cl)cc2)SC(=O)N1C(=O)NC1CCCCC1`, the call was inactive.

On to `COP(=O)(OC)OC=C(Cl)Cl`, for which the call was inactive.

As to `CCCN(CCOc1c(Cl)cc(Cl)cc1Cl)C(=O)n1ccnc1`, the compound was called inactive. The same measure for `CNC(=O)Oc1ccccc1OC(C)C`: “inactive”; for `CCC(C)Nc1c([N+](=O)[O-])cc(C(C)(C)C)cc1[N+](=O)[O-]` (stereo not given): “inactive”; for `CCOC1Oc2ccc(OS(C)(=O)=O)cc2C1(C)C` (stereo not given): “inactive”. The same measure for `Oc1cc(Cl)ccc1Oc1ccc(Cl)cc1Cl`: “inactive”.
